# Data from PMC4336329 (PLoS ONE, 2015).
# Hit rate of the full screen: of about 310,000 compounds, about 14,000 (4.5%) showed an effect of 50% or more. The effect is printed as a negative number. For the sample, strong results were picked, then their nearest neighbours and some compounds at random.
# Molecular target: human ether-à-go-go-related gene (hERG) potassium channel (human, UniProt Q12809)
# Experiment: primary screen, population patch clamp on CHO cells stably expressing hERG; higher = less effect of the substance
# 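Further: peak tail current of the secondary pulse compared with the same well before compound.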
# Chain of human ether-à-go-go-related gene (hERG) potassium channel (Q12809 whole entry, looked up): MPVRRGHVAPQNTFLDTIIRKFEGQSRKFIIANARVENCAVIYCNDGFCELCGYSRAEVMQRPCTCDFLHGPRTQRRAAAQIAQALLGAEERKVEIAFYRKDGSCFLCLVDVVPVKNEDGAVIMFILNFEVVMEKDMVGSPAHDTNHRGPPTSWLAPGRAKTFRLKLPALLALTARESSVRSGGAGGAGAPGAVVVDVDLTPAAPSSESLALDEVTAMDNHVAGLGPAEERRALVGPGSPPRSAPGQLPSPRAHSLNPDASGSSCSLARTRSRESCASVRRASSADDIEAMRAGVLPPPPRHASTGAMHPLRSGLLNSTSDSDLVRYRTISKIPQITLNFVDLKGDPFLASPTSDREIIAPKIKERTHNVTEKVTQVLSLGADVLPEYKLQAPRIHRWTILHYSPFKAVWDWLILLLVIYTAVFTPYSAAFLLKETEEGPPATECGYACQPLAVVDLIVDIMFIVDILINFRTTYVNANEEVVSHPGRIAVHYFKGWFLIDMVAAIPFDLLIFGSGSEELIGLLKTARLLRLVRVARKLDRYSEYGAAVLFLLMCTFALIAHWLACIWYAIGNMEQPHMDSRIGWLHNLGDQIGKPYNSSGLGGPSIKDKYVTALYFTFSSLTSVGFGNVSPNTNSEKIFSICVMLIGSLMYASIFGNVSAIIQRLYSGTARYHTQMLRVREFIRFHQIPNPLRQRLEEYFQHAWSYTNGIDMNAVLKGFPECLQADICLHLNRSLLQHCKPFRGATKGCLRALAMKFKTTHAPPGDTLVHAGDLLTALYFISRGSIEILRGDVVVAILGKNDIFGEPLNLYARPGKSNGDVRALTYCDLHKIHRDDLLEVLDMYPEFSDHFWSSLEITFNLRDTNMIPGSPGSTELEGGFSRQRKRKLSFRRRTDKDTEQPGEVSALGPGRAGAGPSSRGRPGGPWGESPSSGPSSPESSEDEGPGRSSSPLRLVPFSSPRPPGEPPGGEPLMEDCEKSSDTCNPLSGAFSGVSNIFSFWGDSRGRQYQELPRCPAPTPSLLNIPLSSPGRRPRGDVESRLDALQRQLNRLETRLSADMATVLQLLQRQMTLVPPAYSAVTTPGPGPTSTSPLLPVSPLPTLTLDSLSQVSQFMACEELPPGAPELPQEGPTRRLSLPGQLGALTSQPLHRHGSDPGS
row,SMILES,"hERG current change (%, negative = inhibition) at 10uM"
1,O=C(COc1ccc(Br)cc1)N1CCN(Cc2c[nH]c3ccccc23)CC1.O=C(O)C(=O)O,-57.9%
2,Cc1cc(CSc2nc(C)cc(=O)[nH]2)c2ncccc2c1,-3.07%
3,COc1ccc(OCC(=O)Nc2ccc(C(=O)Nc3ccccc3C(=O)O)cc2)cc1,23.2%
4,CC1CCN(Cc2ccc(NC(=O)C3CCN(c4nnc(-n5cccc5)s4)CC3)cc2)CC1,1.05%
5,COc1ccc(C(=O)N2CCC(C(=O)Nc3ccc(OC)c(OC)c3)CC2)cc1,1.37%
6,CC(=O)c1cccc(S(=O)(=O)NCC(c2ccco2)N2CCCCC2)c1 (stereo not drawn),-24.1%
7,C=Cc1ccc2c(c1)OCCOCCOCCOCCOCCO2,-71.2%
8,CCOC(=O)N1CCN(CC(O)COc2ccccc2C(C)CC)CC1.Cl (stereo not drawn),0.934%
9,CCOc1cccc2c1OC1(C)CC2NC(=O)N1c1cccc(C(=O)N2CCN(c3ccccn3)CC2)c1 (stereo not drawn),-1.89%
10,O=C(Nc1ccc2c(c1)CCC2)c1ccccc1Br,-12.9%
11,COc1ccc(C2(C)NC(=O)N(CC(=O)Nc3ccc(S(=O)(=O)N4CCCC4)cc3)C2=O)cc1 (stereo not drawn),-2.91%
12,Cc1ccccc1C(=O)N1CCN(c2ccc([N+](=O)[O-])c(N3CCOCC3)c2)CC1,-16.3%
13,CN1CC(=O)N(CC(=O)Nc2ccc(SC(F)F)cc2)C1=O,-23.5%
14,O=C(O)c1cc(-c2cccs2)nc2ccc(Br)cc12,21%
15,Cc1cc(S(=O)(=O)Nc2ccc(C(=O)NCC(c3ccco3)N3CCCC3)cc2)ccc1F (stereo not drawn),-50.6%
16,CN(C)C(=O)CSc1nnc([C@H](Cc2ccccc2)NC(=O)OC(C)(C)C)o1,5.98%
17,CC(=O)Nc1c(C(=O)c2ccccc2)oc2ccccc12,-10.3%
18,CN(C)CCCN1C(=O)CSC1c1ccc([N+](=O)[O-])cc1.Cl (stereo not drawn),-46%
19,COCCNc1nnnc2c1sc1nc(N3CCOCC3)c3c(c12)CC(C)(C)OC3,-7.85%
20,Cc1cccc(N(C(=O)c2nsc(Cl)c2Cl)C(C(=O)NC2CCCC2)c2ccc(O)cc2)c1 (stereo not drawn),-2.24%
21,N#CC(c1ccccc1)N1CCOCC1 (stereo not drawn),6.63%
22,COc1ccc(C(=O)OCC(=O)c2cc(C)n(CC3CCCO3)c2C)cc1[N+](=O)[O-] (stereo not drawn),-42.9%
23,CC[C@@]12C(=O)N(c3ccccc3)C(=O)N1[C@H](c1ccc(Br)cc1)[C@@H]1C(=O)N(C(C)(C)C)C(=O)[C@@H]12,4.22%
24,CCOC(=O)C1CN(S(=O)(=O)c2ccccc2)c2cc(S(=O)(=O)CC)ccc2O1 (stereo not drawn),-23.3%

row,SMILES,"hERG current change (%, negative = inhibition) at 10uM"
1,Cc1ccc2[nH]cc(CCCN3C(=O)c4ccccc4C3=O)c2c1,-51.4%
2,CC(=O)Nc1ccc(NC2=CC(=O)c3ccccc3C2=O)cc1,11.6%
3,COc1ccc(CCNc2ncnc3c2oc2ccccc23)cc1OC.Cl,0.357%
4,COc1cc(C(=O)N2CCN(C3CCCCC3)CC2)cc(OC)c1OC.O=C(O)C(=O)O,2.07%
5,CCN(CC)c1nc(N2CCN(C)CC2)nc2ccccc12.Cl,-44.3%
6,O=C(CSc1nc2c(c(C(F)(F)F)n1)CCc1ccccc1-2)NCc1ccccc1,6.56%
7,COc1cccc(CCN2CCC(CNS(=O)(=O)c3cc(-c4cc(C)no4)ccc3C)CC2)c1,-77.2%
8,C=CCn1c(SCC(=O)NCc2ccco2)nc2ccccc2c1=O,-50.3%
9,C(=C\c1ccccn1)/c1ccccn1,24.4%
10,CCCCN(C)Cc1c(C)[nH]c2ccccc2c1=O,-2.26%
11,CC1CCCN(CCOc2ccc(Br)cc2)C1 (stereo not drawn),-51.3%
12,Cc1cc([N+](=O)[O-])ccc1NC(=O)c1sc2ncn(CC(=O)N3CCOCC3)c(=O)c2c1C,-0.176%
13,O=S1(=O)C=CC(Nc2cccc(Cl)c2)C1 (stereo not drawn),16.7%
14,CCO[C@@H]1OC(C(=O)NCc2nc3ccccc3[nH]2)=C[C@H](c2cn(C(C)=O)c3ccccc23)[C@H]1CCCO,-67.2%
15,CN1CCN(S(=O)(=O)c2ccc(Nc3cccc(Cl)c3)c([N+](=O)[O-])c2)CC1,-20.7%
16,O=C(c1c[nH]c2ccccc12)N1CCN(Cc2ccccc2)CC1,-13.5%
17,COc1ccc(-c2[nH]ncc2/C=N/NC(=O)c2ccncc2)c(OC)c1,13.8%
18,COc1cc(C(=O)N2CCN(c3ccccc3F)CC2)ccc1OCC(=O)N1CCOCC1,-60.9%
19,O=C(c1ccsc1)N1CCCC(N2CCN(c3cccc(Cl)c3)CC2)C1 (stereo not drawn),-47.1%
20,CCC(=O)Nc1cccc(NC(=O)CSc2nc3c(c(=O)n(C)c(=O)n3C)n2C)c1,18%
21,Cc1cccc(OCCCOc2cccc3cccnc23)c1C,10.4%
22,O=C(C1CCCC1)N1CCC(CC2CC(c3ccc(Cl)cc3)=NO2)(C(=O)NCC2CCCCC2)CC1 (stereo not drawn),-24.1%
23,Cc1ccc(-n2nc3c(N4CCC(C(=O)N5CCCCCC5)CC4)nnc(C)c3c2C)cc1,-68.7%
24,Cc1ccc(OCC(=O)Nc2ccc(CN3CCOCC3)cc2)cc1C,-39.3%
